From PubChem BioAssay (NCI) come the findings set out here.

What all share (test): NCI-60 one-dose screen, 48 h (100 = growth as untreated, 0 = no growth, -100 = all killed)
Common to all, as to conditions: 10 µM unless noted

For experiment [1], the system named is NCI-H23 lung.
Experiment [2] concerns NCI-H226 lung.
Experiment [3] relates to NCI-H322M lung.
The subject of experiment [4] is HOP-62 NSCLC.
Experiment [5] concerns NCI-H460 lung.
The subject of experiment [6] is NCI-H522 lung.
Experiment [7] concerns A549/ATCC NSCLC.
Experiment [8] deals with 786-0 renal.
In experiment [9] the test system is COLO 205 colon.
In experiment [10] the test system is DU-145 prostate.
Experiment [11] deals with K-562 leukemia.
Experiment [12] concerns MALME-3M melanoma.
For experiment [13], the system named is MDA-MB-231 breast.
The subject of experiment [14] is RXF 393 renal.
The test system of experiment [15] is SF-268 CNS.
Experiment [16] deals with SF-295 CNS.
For experiment [17], the system named is SF-539 CNS.
The test system of experiment [18] is UACC-257 melanoma.
Experiment [19] has as its system M14 melanoma.

Compounds without any hit were thinned out: in the full panel of roughly 83,000, 20% have a hit.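 Interpretation: 100, growth as untreated; towards 0, rising growth inhibition; 0, no net growth; 0 to -100, cell death. Compounds scoring below 10 were considered active.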 Unmarked numbers belong to inactive results. The source made the active and inactive calls.

Consider `COc1ccc(/C=C/C(=O)c2cc(S(N)(=O)=O)c(OC)cc2OC)cc1`, for which the growth in [1] is 74.7%; in [2] it was 100%; in [3], 77.2%; in [4], 83%; in [5], 69.8%; in experiment [6], 78%. Also, the growth in experiment [7] was 84.3%; in experiment [8], 88.1%; in experiment [9], 92.6%; in experiment [10], 17.3%; in [11], 26.1%; in [12], 98%. Moreover, the growth is 64.6% in [13]; 40.1% in [14]; 80.7% in [15]; 93.2% in experiment [16]; 76.4% in experiment [17]; 87.9% in experiment [18]. The growth in [19] is 84.3%.
For `Cc1ccc(C(=O)NN2C(=O)/C(=C/C=C/c3ccco3)SC2=S)cc1`, the growth is 96.7% in experiment [1]; 96.1% in experiment [2]; 85.4% in experiment [3]; 105% in experiment [4]; 88.3% in experiment [5]; 83.5% in [6]. The growth in experiment [7] is 82.4%; in [8] it was 106%; in experiment [9] it was 126%; in [10], 103%; in experiment [11], 49.3%; in [12], 93.9%. Further, the growth in [13] is 96.7%; in experiment [14] it was 131%; in experiment [15], 96.9%; in experiment [16], 102%; in experiment [17], 93.4%; in experiment [18], 91%.
On to `O=C(Cn1c(-c2ccccc2)nc2cc(Cl)c(Cl)cc21)N=Nc1c(O)[nH]c2ccc(Cl)cc12`, for which the growth was 68.7% in experiment [1]; 37.3% in experiment [2]; 94.6% in experiment [3]; 86.5% in experiment [4]; 65.8% in experiment [5]; 72.1% in experiment [6]. For the same compound, the growth in experiment [7] is 73.8%; in experiment [8] it was 96.2%; in experiment [9] it was 66.6%; in experiment [10], 75.7%; in [11], 63.2%; in experiment [12] it was 81.6%. For the same compound, the growth in [13] was 85%; in experiment [14], -5.08% (active); in experiment [15] it was 104%; in experiment [16] it was 77.7%; in experiment [17], 79.4%; in experiment [18], 84.4%. In addition, in experiment [19], the growth is 60.7%.
`CCOc1cccc(-c2nc3sccn3c2-c2ccnc(S(C)(=O)=O)n2)c1`: the growth in experiment [1] was 99.1%; in experiment [2] it was 94%; in experiment [3], 93.1%; in experiment [4], 100%; in experiment [5], 76.8%; in experiment [6] it was 98.9%. For the same compound, the growth was 102% in experiment [7]; 103% in experiment [8]; 99.9% in experiment [9]; 0.125% (active) in experiment [10]; 55.4% in experiment [11]; 98.8% in experiment [12]. Further, the growth in [13] is 101%; in [14], 98.3%; in experiment [15] it was 99.7%; in experiment [16], 104%; in [17], 94.4%; in [18], 91.1%. Further, the growth in experiment [19] was 94.4%.
With `CNCc1cccc2c1OCCCCCCC(C)(O)CC(C)(C)S(=O)(=O)c1ccc(cc1)-c1cnc(N)c(n1)C(=O)N2` (stereo not given), the growth is 9.01% (active) in [1]; 43.5% in experiment [2]; 46.2% in [3]; 59.2% in experiment [4]; -56.3% (active) in [5]; -66.8% (active) in [6]. The growth is 11.4% in experiment [7]; -11.9% (active) in [8]; -48.2% (active) in experiment [9]; 9.36% (active) in [10]; -29.3% (active) in [11]; -58.7% (active) in experiment [12]. Besides, the growth in experiment [13] is -6.41% (active); in [14], -90.7% (active); in experiment [15], 13.2%; in [16] it was 10.9%; in experiment [17] it was -72% (active); in [18] it was 18.1%. Besides, the growth in experiment [19] was -88.9% (active).
In the case of `Cn1cc(-c2nnc(N)nc2-c2c[nH]c3ccc(F)cc23)c2cc(F)ccc21`, the growth was 83% in [1]; 91.6% in experiment [2]; 74% in [3]; 58.7% in experiment [4]; 30.9% in experiment [5]; 57.5% in [6]. Further, the growth was 82.2% in experiment [7]; 90% in experiment [8]; 84.2% in experiment [9]; 88.2% in experiment [10]; 48.6% in experiment [11]; 77.7% in experiment [12]. For the same compound, the growth is 78.3% in [13]; 98.7% in experiment [14]; 74.4% in [15]; 59.4% in experiment [16]; 95.4% in [17]; 121% in experiment [18]. In experiment [19], the growth was 73.3%.
On to `Clc1nc2ccccc2nc1-c1nnc(C2CCCCC2)o1`, for which the growth in [1] was 86.3%; in experiment [2] it was 84.7%; in experiment [3], 97.8%; in [4], 106%; in experiment [5], 97.5%; in experiment [6], 99%. Also, the growth in [7] is 98.4%; in experiment [8] it was 106%; in experiment [9] it was 110%; in experiment [10], 91.3%; in [11], 80.9%; in [12] it was 95.2%. For the same compound, the growth was 105% in [13]; 87.6% in [14]; 101% in experiment [15]; 106% in experiment [16]; 97.7% in [17]; 96.7% in [18].
For the compound `COc1ccc2[nH]cc(/C=N/Nc3nc4ccccc4s3)c2c1`, the growth is 67.6% in [1]; 75.6% in [2]; 79.2% in [3]; 62.9% in experiment [4]; 32.1% in experiment [5]; 28.5% in experiment [6]. Besides, the growth in experiment [7] was 52.4%; in experiment [8] it was 52.9%; in experiment [9], 80.4%; in experiment [10] it was 60.3%; in experiment [11] it was 24.3%; in experiment [12], 98.4%. Besides, the growth in [13] is 67.2%; in experiment [14] it was 60.8%; in [15], 55.9%; in experiment [16], 58.5%; in experiment [17], 70.5%; in experiment [18] it was 81.9%. In experiment [19], the growth is 52%.
